Data on 39 compounds can be found in PubChem BioAssay (Tox21).

“And” between values parts separate entries of the source, which are not always exact repeats. Identical values can stand only once. Results filed as inconclusive are left out. Entries that show only a call come without a potency. Unmarked numbers belong to inactive results. The source made the active and inactive calls. The call rests on the fitted dose curve; in most records, active means well fitted inhibition curve with a large enough effect in the repeat runs; inconclusive means weak or mixed curves; inactive means flat fitted curve, though single readings scatter.
Potency means the concentration at half of the fitted maximal effect.

The experiment can be described thus: qHTS assay to identify small molecule HDAC inhibitors (AID 1259364). Further: nearly all actives have a fitted effect of over 45% in size. On activity change, negative = inhibition: top concentration of the series differs between compounds. The following applies: HCT-116 HDAC-Glo I/II luminescence, 2 h; series mostly up to 92.4 µM. The method, boiled down:
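Luminescence from a cell-permeant luminogenic class I/II HDAC substrate reports endogenous deacetylase activity in intact HCT-116 cells treated with compounds for 2 h.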
Regarding `CCCCCCCC(=O)OC`, the Potency entry is “inactive”.

For `CCN(CC)CCCC(C)Nc1ccnc2cc(Cl)ccc12` (centres undefined), the activity change, negative = inhibition was 5.21% [at 8.39 µM] and -11.7% [at 19 µM].

With `CC1=C(C)S(=O)(=O)CCS1(=O)=O`, the Potency entry is “inactive”.

Turning to `OCC(CO)(CBr)CBr`, the Potency entry is “inactive”.

In the case of `CN(C)CCC(c1ccc(Cl)cc1)c1ccccn1` (centres undefined), the Potency entry is “inactive”.

As to `CN(C)CCCN`, the Potency entry is “inactive”.

Consider `C=C(C)C(=O)OCCOCCOCCOC(=O)C(=C)C`, for which the Potency result was “inactive”.

Turning to `CCCCC(CC)CO` (centres undefined), the Potency entry is “inactive”.

In the case of `Cc1ccc(N(C)C)cc1`, the Potency entry is “inactive”.

For the compound `O=C(O)c1cc(C(=O)O)cc(S(=O)(=O)O)c1`, the Potency result was “inactive”.

With `O=C(O)c1ccc(C(=O)O)cc1`, the Potency result is “inactive”.

`CCCCCCCCCCCCOCCO`: the Potency entry is “inactive”.

`CC(O)COCC(C)O` (centres undefined): the Potency entry is “inactive”.

Consider `C[C@H]1C[C@H]2[C@@H]3CCC4=CC(=O)C=C[C@]4(C)[C@@]3(F)[C@@H](O)C[C@]2(C)[C@@]1(O)C(=O)CO`, for which the Potency entry is “inactive”.

For `CCOC(=O)NNc1nncc2ccccc12`, the Potency entry is “inactive”.

As to `COc1ccc(Nc2ccccc2)c(C)c1`, the Potency result was “inactive”.

For `O=S(=O)(O)c1ccc2ccccc2c1`, the Potency result is “inactive”.

Take `Cc1cnc(C(=O)NCCc2ccc(S(=O)(=O)NC(=O)NC3CCCCC3)cc2)cn1`: the Potency entry is “inactive”.

With `O=C1CCC(N2C(=O)c3ccccc3C2=O)C(=O)N1` (centres undefined), the Potency entry was “inactive”.

Regarding `Cc1cccnc1`, the Potency entry was “inactive”.

As for `OCCOCCN1CCN(C2=Nc3ccccc3Sc3ccccc32)CC1`, the Potency result is “inactive”.

For `CC[C@H](C)C(=O)O[C@H]1C[C@@H](C)C=C2C=C[C@H](C)[C@H](CC[C@@H]3C[C@@H](O)CC(=O)O3)[C@H]21`, the Potency result was “inactive”.

For `CCCCCOC(C)=O`, the Potency entry was “inactive”.

Turning to `O=[N+]([O-])c1ccc(/C=C/c2ccc([N+](=O)[O-])cc2S(=O)(=O)O)c(S(=O)(=O)O)c1`, the Potency result is “inactive”.

Consider `Cc1cccc(O)c1`, for which the Potency entry was “inactive”.

On to `CCCCCC(N)=O`, for which the Potency result is “inactive”.

As to `Cc1ccc(S(N)(=O)=O)cc1`, the Potency result is “inactive”.

In the case of `COS(C)(=O)=O`, the Potency entry is “inactive”.

Consider `CCCC(C)=O`, for which the Potency result is “inactive”.

Regarding `OCc1cccnc1`, the Potency entry was “inactive”.

With `C=CCOC(=O)c1ccccc1C(=O)OCC=C`, the Potency result was “inactive”.

On to `CCCSc1ccc2nc(NC(=O)OC)[nH]c2c1`, for which the Potency is 6.11 µM (active) and 10.6 µM (active).

`O=P(OC(CCl)CCl)(OC(CCl)CCl)OC(CCl)CCl`: the Potency result is “inactive”.

Turning to `COc1ccc2cc([C@H](C)C(=O)O)ccc2c1`, the Potency result is “inactive”.

Consider `O=C(O)[C@H](O)[C@@H](O)[C@H](O)[C@H](O)CO`, for which the Potency entry was “inactive”.

Turning to `Cc1cc(C)c(C)cc1C`, the Potency result is “inactive”.

For the compound `CCCCOC(=O)COc1ccc(Cl)cc1Cl`, the Potency entry is “inactive”.

For `C[C@H]1C[C@@H]2[C@H]([C@@H](O)C[C@@]3(C)[C@H]2CC[C@]3(O)C(=O)CO)[C@@]2(C)C=CC(=O)C=C12`, the Potency entry was “inactive”.

Regarding `C=C(C)C(=O)Nc1ccc(Cl)c(Cl)c1`, the Potency result was “inactive”.
